Compound activity from PubChem.
Sfp inh – qHTS Assay for Inhibitors of Bacillus subtilis Sfp phosphopantetheinyl transferase (PPTase) | 4'-phosphopantetheinyl transferase ffp (Bacillus subtilis), Q9F4F7 | Potency, µM, without a hit: largest response in the series, negative = inhibition, hits mostly inhibitors | AID 1490, 2009 | 310,000 tested, 3.5% active | Biochemical Sfp PPTase activity, qHTS;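 further: the enzyme is Sfp with the accession as filed and its product quenches rhodamine fluorescence; 0% = enzyme reaction without inhibitor and -100% = no enzyme wells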
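Fluorescence-quenching assay with 15 nM Sfp, 5 uM rhodamine-CoA and 12.5 uM BHQ-2-labelled ybbR peptide in pH 7.6 Hepes/MgCl2 buffer. Enzyme was pre-incubated with compound for 15 min at room temperature. Rate was taken from the 30-min fluorescence change (525/598 nm).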
HP1b chromo inh – HTS for Inhibitors of HP1-beta Chromodomain Interactions with Methylated Histone Tails; Chromobox protein homolog 1 (Homo sapiens), P83916; AlphaScreen HP1-beta / biotin-H3K9me3 peptide binding; Potency, µM (doses to about 114 µM), without a hit: top-dose activity change, negative = inhibition, actives largely listed as inhibitors; 390,000 tested, 0.56% active; AID 540317, 2011; further: nearly all actives have a fitted effect of over 70% in size
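HP1-beta protein (50 nM final) preincubated 30 min at room temperature with biotinylated H3(1-18)K9me3 peptide (50 nM) in PBS pH 7.4, 0.01% Tween-20, then compound added for 30 min. AlphaScreen streptavidin donor/nickel chelate acceptor beads (10 ug/mL final), 30 min dark, luminescence read.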
BAZ2B block – qHTS Assay for Inhibitors of BAZ2B. Bromodomain adjacent to zinc finger domain protein 2B (Homo sapiens), Q9UIF8. 360,000 tested, 4.4% active. AlphaScreen BAZ2B-H3K14Ac peptide displacement. Potency, µM (highest dose often 114 µM), for the others: at the highest dose activity change, negative = inhibition, hits mostly inhibitors; further: on the % scale 0 is the no-effect control and ±100 the full control effect; nearly all actives have a fitted effect of over 60% in size
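In this displacement format the biotinylated H3(5-23) peptide acetylated at Lys14 serves as ligand at 50 nM, with BAZ2B at 50 nM in PBS pH 7.4 containing 0.01% Tween-20. Donor and acceptor beads are 10 ug/mL final.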
JMJD2A Tudor inh – qHTS Assay for Inhibitors of JMJD2A-Tudor Domain; AlphaScreen JMJD2A-Tudor / H3K4me3 peptide binding; 390,000 tested, 4.4% active; Potency, µM (highest dose often 114 µM), without a hit: top-dose activity change, negative = inhibition, hits mostly inhibitors; further: on the % scale 0 is the no-effect control and ±100 the full control effect; nearly all actives have a fitted effect of over 50% in size
Target sequence (O75164 whole entry, looked up, the tested form may be a part): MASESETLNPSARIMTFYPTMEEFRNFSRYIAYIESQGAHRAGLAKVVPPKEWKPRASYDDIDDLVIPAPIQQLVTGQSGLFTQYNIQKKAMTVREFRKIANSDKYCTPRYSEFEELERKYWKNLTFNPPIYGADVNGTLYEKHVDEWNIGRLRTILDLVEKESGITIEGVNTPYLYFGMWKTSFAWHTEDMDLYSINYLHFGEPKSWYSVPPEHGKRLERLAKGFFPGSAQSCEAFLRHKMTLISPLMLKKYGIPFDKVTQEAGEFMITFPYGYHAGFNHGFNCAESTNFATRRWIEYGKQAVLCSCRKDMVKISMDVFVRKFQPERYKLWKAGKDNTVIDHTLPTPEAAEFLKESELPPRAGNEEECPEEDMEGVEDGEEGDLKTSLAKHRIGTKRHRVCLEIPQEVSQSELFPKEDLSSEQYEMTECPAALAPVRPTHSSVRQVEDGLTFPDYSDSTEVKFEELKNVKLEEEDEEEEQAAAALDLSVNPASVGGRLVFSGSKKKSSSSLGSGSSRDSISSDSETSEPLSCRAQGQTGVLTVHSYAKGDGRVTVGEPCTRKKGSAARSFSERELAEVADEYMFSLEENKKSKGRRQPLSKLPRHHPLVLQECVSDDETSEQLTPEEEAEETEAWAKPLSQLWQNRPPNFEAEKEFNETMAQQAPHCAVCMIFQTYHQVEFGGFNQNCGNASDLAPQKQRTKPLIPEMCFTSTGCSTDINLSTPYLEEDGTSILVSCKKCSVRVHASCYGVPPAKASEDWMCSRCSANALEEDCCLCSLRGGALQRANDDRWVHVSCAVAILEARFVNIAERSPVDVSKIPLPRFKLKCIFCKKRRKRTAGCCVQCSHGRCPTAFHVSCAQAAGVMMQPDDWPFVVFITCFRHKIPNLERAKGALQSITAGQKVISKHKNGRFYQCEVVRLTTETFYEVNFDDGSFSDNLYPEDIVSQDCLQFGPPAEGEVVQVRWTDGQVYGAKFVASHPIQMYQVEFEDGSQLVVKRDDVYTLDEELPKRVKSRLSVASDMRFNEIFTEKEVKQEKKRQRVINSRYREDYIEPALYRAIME
L3MBTL1 inh – qHTS Assay for the Inhibitors of L3MBTL1; Lethal(3)malignant brain tumor-like protein 1 (Homo sapiens), Q9Y468; AlphaScreen L3MBTL1–H3K9me1 peptide binding; Potency, µM (doses to about 57.1 µM), for the others: top-dose activity, negative = inhibition, actives largely listed as inhibitors; 230,000 tested, 0.66% active; further: on the % scale 0 is the no-effect control and ±100 the full control effect; nearly all actives have a fitted effect of over 60% in size
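Displacement of a biotinylated histone H3(1-15) peptide monomethylated at Lys9 (75 nM) from L3MBTL1 (50 nM) was measured by AlphaScreen after a 30 min room-temperature compound incubation; cefsulodin titration served as intraplate control.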
G9a block – qHTS Assay for Inhibitors of Histone Lysine Methyltransferase G9a | G9a H3K9 monomethylation, AlphaScreen, 2 h | Potency, µM (titrated, usually from 102 µM), for the others: at the highest dose activity, negative = inhibition, actives largely listed as inhibitors | 350,000 tested, 8.8% active | AID 504332, 2011; further: on the % scale 0 is the no-effect control and ±100 the full control effect; nearly all actives have a fitted effect of over 75% in size
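G9a (20 nM) was preincubated 15 min with compound, then reacted 2 h at room temperature with 500 nM biotin-H3K9 peptide and 20 µM SAM. Monomethyl-H3K9 detected by AlphaScreen using anti-H3K9me1 antibody.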
Active calls of the source: *; [ ] = another dose, or the depositor's remark. Sampled rows, rich in hits. Any-hit rate of the full collection: about 12%. The call rests on the fitted dose curve; in most records, active means well fitted curve in the direction sought with a large enough effect; inconclusive means small, poorly fitted or top-dose-only effect, or another doubt; inactive means no such curve, though single readings can be large; an effect the other way counts as inactive or inconclusive. Potency means the concentration at half of the fitted maximal effect.

Cc1ccc(SCCCCN2CCNCC2)cc1 was read as Sfp inh 50.1µM*, HP1b chromo inh 12.4%, BAZ2B block 39.8µM*, JMJD2A Tudor inh 11.2µM*, L3MBTL1 inh -1.5% and G9a block 8.91µM*.
Screening O=C(CSc1nnc(CNC(=O)c2ccco2)o1)c1ccccc1 returned Sfp inh 70.8µM*, HP1b chromo inh 37.8%, BAZ2B block -1.3%, JMJD2A Tudor inh -6.3% and G9a block -48.7%.
Screening COC1(OC)N=C(N)C2(C#N)C(c3ccc4c(c3)OCO4)C12C#N (stereo not drawn) returned Sfp inh 9.3%, HP1b chromo inh 1.1%, BAZ2B block inconclusive, JMJD2A Tudor inh -30.2%, L3MBTL1 inh -9.2% and G9a block 50.1µM*.
`CCOC(=O)CNC(=O)c1c2c(nc3ccccc13)CCCC2` gave Sfp inh 11.2%, HP1b chromo inh 21.5%, BAZ2B block -1.0%, JMJD2A Tudor inh -6.2% and L3MBTL1 inh 0.6%.
`O=C(/C=C/c1cccc(Cl)c1)NCCc1ccccc1` gave Sfp inh 20µM*, HP1b chromo inh 18.8%, BAZ2B block -3.0%, JMJD2A Tudor inh -19.6%, L3MBTL1 inh 17.8% and G9a block 52.9%[59 µM].
For Cc1ccc(-c2nc3cnccn3c2Nc2ccc(C(C)C)cc2)o1 the results were HP1b chromo inh inconclusive and JMJD2A Tudor inh 44.7µM*.
`COc1ccc(N2CCN(CC(=O)NC(=O)NC(C)(C)C)CC2)cc1` gave Sfp inh 9.1%, HP1b chromo inh 15.2%, BAZ2B block -13.5%, JMJD2A Tudor inh -5.8%, L3MBTL1 inh -4.7% and G9a block 79.4µM*.
CCn1cc2nc(SCc3cc(C)ccc3C)n(CCc3ccccc3)c(=O)c2n1 was read as HP1b chromo inh 21.5%, BAZ2B block -10.1%, JMJD2A Tudor inh -19.2% and G9a block -4.4%[59 µM].
For COc1ccc(C(=O)Nc2nc(-c3ccccn3)cs2)cc1S(=O)(=O)N1CCOCC1 the results were HP1b chromo inh -11.8%, JMJD2A Tudor inh 25.1µM* and L3MBTL1 inh inconclusive.
Cc1cc(NC(=O)c2ccoc2C)no1 was read as Sfp inh -27.1%, HP1b chromo inh 12.8%, BAZ2B block -1.1%, JMJD2A Tudor inh -33.3%, L3MBTL1 inh 6.0% and G9a block 5.01µM*.
Screening COc1ccc(CCNC(=O)Cn2cc(C(=O)c3ccc(Cl)cc3)c(=O)c3ccc(C)nc32)cc1OC returned HP1b chromo inh 52.8%, BAZ2B block 48.2%[57.1 µM], JMJD2A Tudor inh -18.4% and G9a block -5.4%[59 µM].
COc1ccccc1Nc1c2c(nc3ccc(NC(=O)c4cccc(F)c4)cc13)CCCC2 was read as HP1b chromo inh -6.8%, BAZ2B block inconclusive, JMJD2A Tudor inh inconclusive and G9a block inconclusive.
Screening O=C(CN1C(=O)S/C(=C\c2ccc(F)cc2)C1=O)NCCCn1ccnc1 returned Sfp inh 2.7%, HP1b chromo inh 41.8%, BAZ2B block inconclusive, JMJD2A Tudor inh -22.9% and G9a block 17.7%.
COc1ccc(-c2csc(NC(=O)CS(=O)(=O)c3ccccc3)n2)cc1 was read as HP1b chromo inh 4.4%, BAZ2B block -10.1%, JMJD2A Tudor inh -27.2%, L3MBTL1 inh -4.3% and G9a block 44.7µM*.
Screening O=c1[nH]cc(S(=O)(=O)NCc2ccccc2)c(=O)[nH]1 returned Sfp inh 16.4%, HP1b chromo inh 32.0%, BAZ2B block -0.9%, JMJD2A Tudor inh 13.4% and G9a block -4.8%[59 µM].
`O=[N+]([O-])C1=CC=C2C(=NC3(CCCCC3)N2O)C1=NC1CCCCC1` gave Sfp inh -18.0%, HP1b chromo inh 12.6µM*, BAZ2B block 3.16µM*, JMJD2A Tudor inh inconclusive and L3MBTL1 inh -9.2%.
`CCNc1oc(-c2ccc(OC)cc2)nc1S(=O)(=O)c1ccc(Br)cc1` gave Sfp inh 3.3%, HP1b chromo inh 29.0%, BAZ2B block -5.4%, JMJD2A Tudor inh -19.4% and G9a block 56.2µM*.
For CCOC(=O)c1[nH]c(C)c(CCC(=O)N2CCN(c3ccc(Cl)cc3)CC2)c1C the results were HP1b chromo inh 9.5%[57 µM], BAZ2B block inconclusive, JMJD2A Tudor inh inconclusive and G9a block inconclusive.
`CCCCn1c(N)c(N(CCC(C)C)C(=O)CSc2nnc3ccccn23)c(=O)[nH]c1=O` gave Sfp inh 19.5%, HP1b chromo inh 34.6%, BAZ2B block 7.0%, JMJD2A Tudor inh -1.3% and G9a block 2.2%[2.33 µM].
Screening Cc1ccc(-c2nc(CN(C)C)cc(CN(C)C)c2O)cc1 returned Sfp inh -1.4%, HP1b chromo inh 26.7%, BAZ2B block inconclusive, JMJD2A Tudor inh inconclusive, L3MBTL1 inh -5.5% and G9a block 50.1µM*.
COC(=O)/C(C#N)=C/c1c(N2CCN(c3ccccc3)CC2)nc2ccccn2c1=O was read as Sfp inh -2.6%, HP1b chromo inh -20.3%, BAZ2B block inconclusive, JMJD2A Tudor inh inconclusive and G9a block 79.4µM*.
Screening Cc1c(F)cccc1NC(=O)CCCCCC1NC(=O)NC1C (stereo not drawn) returned Sfp inh -14.1%, HP1b chromo inh inconclusive, BAZ2B block 1µM*, JMJD2A Tudor inh 0.891µM* and G9a block 0.708µM*.
